For assay [1], the system named is PRMT1 (protein arginine N-methyltransferase 1). The assay can be described thus: PRMT1 binders on small-molecule microarrays, primary screen, biochemical, small-molecule microarray, 635 nm fluorescence (AID 1088).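 Note: binding of Prmt1 protein to compounds spotted on small-molecule microarray slides.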 The settings on record: small-molecule microarray binding, higher = more signal.
Assay [2] can be described thus: yeast growth modulation, basal conditions, primary screen, YJM789 clinical isolate, OD600, 24 h (AID 1089).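 Note: growth of clinical yeast isolate S. cerevisiae YJM 789 seeded 1000 cells per well; test concentration not given here.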 The settings on record: S. cerevisiae YJM789 growth, higher = more signal, called active from +8 up or from −8 down.
Assay [3] is described as follows: fission yeast growth modulation, primary screen, strain 972, OD600, 24 h, no modulator (AID 1090).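 Note: basal condition with compound alone and no growth modifier present; test concentration not given here.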 The settings on record: S. pombe 972 growth, higher = more signal, called active from +8 up or from −8 down.
Assay [4] can be described thus: S. cerevisiae growth modulation with rapamycin, primary screen, strain BY4716, OD600, 96 h (AID 1091). Note: test concentration not given here. The settings on record: higher = more signal, called active from +8 up or from −8 down.
Assay [5] concerns the target Torsin-1A-interacting protein 2 (Homo sapiens) (UniProt Q8NFQ8). The assay can be described thus: LULL1 binders on small-molecule microarray, primary screen, cell lysate, human LULL1 lysate, 635/667 nm fluorescence (AID 1092).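 Note: probe is lysate of COS7 cells overexpressing human LULL1; score merges per-feature 667 nm fluorescence with signal-to-noise.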 To be noted: hLULL1 lysate binding, 635 nm fluorescence, higher = more signal.
The nature of assay [6]: E. coli growth modulation, two-sided OD650, primary screen, E. coli filamentation project, strain DRC41, 24 h (AID 1093).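 Note: MC1000 strain lacking acrAB efflux and sulA so SOS filamentation is blocked; test concentration not given here.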 The settings on record: OD650, 24 h, higher = more signal, called active from +8 up or from −8 down.
The nature of assay [7]: small-molecule microarray binders of probe aLefty2, primary screen, biochemical, biotinylated probe, 635/667 nm fluorescence (AID 1094).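 Note: score merges spot fluorescence near 667 nm with spot signal-to-noise ratio.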 To be noted: higher = more signal.
Assay [8] relates to Noggin (protein binding on small-molecule microarray). As to the kind of experiment: Noggin binders on small-molecule microarray, primary screen, biochemical, 635/667 nm fluorescence (AID 1095).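 Note: score merges 667 nm feature fluorescence with signal to noise over triplicate slides.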 The settings on record: 635 nm fluorescence, higher = more signal.
In assay [9] the target is Neurogenic locus notch homolog protein 3 (Homo sapiens) (UniProt Q9UM47). The assay can be described thus: NOTCH3 binders on small-molecule microarray, primary screen, biochemical, 635/667 nm fluorescence (AID 1096). To be noted: NOTCH3 binding, 635 nm fluorescence, higher = more signal.
Assay [10] can be described thus: small-molecule microarray binders of probe aEGFR, primary screen, biochemical, biotinylated probe, 635/667 nm fluorescence (AID 1097).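 Note: probe is a biotinylated anti-EGFR antibody binding compounds printed on slides; score combines fluorescence near 667 nm and signal to noise of each spot.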 To be noted: higher = more signal.
For assay [11], the system named is Plasmodium falciparum Sir2 (PF13_0152, Sir2A). The assay can be described thus: pfSir2 binders on small-molecule microarrays, primary screen, biochemical, small-molecule microarray, 635 nm fluorescence (AID 1098).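 Note: score merges spot fluorescence intensity with its signal-to-noise ratio.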 To be noted: small-molecule microarray binding, fluorescence 635 nm; higher = more signal.
Assay [12] in a line: small-molecule microarray binders of probe aDKK1, primary screen, biochemical, biotinylated probe, 635/667 nm fluorescence (AID 1099).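 Note: score merges 667nm spot fluorescence with signal to noise across triplicate slides; reference of the scale not given here.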 To be noted: higher = more signal.
A short description of assay [13]: small-molecule microarray binders of probe aCHRDL2, primary screen, biochemical, biotinylated probe, 635/667 nm fluorescence (AID 1100). The settings on record: higher = more signal.
Assay [14] in a line: splicing luciferase reporter signal modulators, primary screen, spliceosome inhibition project, cell-based, HEK293, splice +/- reporter (AID 1101).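 Note: HEK293 cells carrying a splicing-competent luciferase reporter gene; test concentration not given here.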 To be noted: luminescence, 24 h, higher = more signal, called active from +8 up or from −8 down. In general terms: A reporter such as luciferase makes a cellular process visible.
The target of assay [15] is Fibroblast growth factor 10 (Homo sapiens) (UniProt O15520). As to the kind of experiment: FGF10 binders on small-molecule microarrays, primary screen, biochemical, small-molecule microarray, 635 nm fluorescence (AID 1102). To be noted: FGF10 binding, fluorescence 635 nm, higher = more signal.
Assay [16] relates to glycogen synthase kinase-3 (GSK3A per assay name; protocol says GSK3B). The assay can be described thus: GSK3 binders on small-molecule microarrays, primary screen, biochemical, small-molecule microarray, 635 nm fluorescence, GSK3A (AID 1103). Note: the record names both GSK3A and GSK3B. To be noted: small-molecule microarray binding, fluorescence 635 nm; higher = more signal.
The target of assay [17] is Epidermal growth factor receptor (Homo sapiens) (UniProt P00533). The assay can be described thus: EGFR binders on small-molecule microarrays, primary screen, biochemical, small-molecule microarray, 635 nm fluorescence (AID 1104).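 Note: score merges 667 nm emission intensity with spot signal to noise over triplicate slides.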 To be noted: EGFR binding, higher = more signal.
The target of assay [18] is Follistatin-related protein 3 (Homo sapiens) (UniProt O95633). The assay can be described thus: FSTL3 binders on small-molecule microarrays, primary screen, biochemical, small-molecule microarray, 635 nm fluorescence (AID 1105).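 Note: score merges emission near 667 nm and signal to noise per printed spot across three slides.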 The settings on record: FSTL3 binding, higher = more signal.
For assay [19], the target named is Dickkopf-related protein 1 (Homo sapiens) (UniProt O94907). As to the kind of experiment: DKK1 binders on small-molecule microarrays, primary screen, biochemical, small-molecule microarray, 635 nm fluorescence scan (AID 1106).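 Note: score merges emission near 667 nm with signal to noise over three replicate slides.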 To be noted: DKK1 binding, higher = more signal.
Assay [20] concerns Inhibin beta A chain (activin A). As to the kind of experiment: INHBA (activin A) binders on microarrays, primary screen, biochemical, small-molecule microarray, 635 nm fluorescence scan (AID 1107).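 Note: mouse activin A protein probed at 4.33 µg/mL on printed slides; score merges bound-protein fluorescence near 667 nm with spot signal-to-noise.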 To be noted: small-molecule microarray binding, higher = more signal.

From PubChem BioAssay come the findings set out here.

The source made the active and inactive calls.

Sequence of Follistatin-related protein 3 (Homo sapiens) (O95633 whole entry, looked up): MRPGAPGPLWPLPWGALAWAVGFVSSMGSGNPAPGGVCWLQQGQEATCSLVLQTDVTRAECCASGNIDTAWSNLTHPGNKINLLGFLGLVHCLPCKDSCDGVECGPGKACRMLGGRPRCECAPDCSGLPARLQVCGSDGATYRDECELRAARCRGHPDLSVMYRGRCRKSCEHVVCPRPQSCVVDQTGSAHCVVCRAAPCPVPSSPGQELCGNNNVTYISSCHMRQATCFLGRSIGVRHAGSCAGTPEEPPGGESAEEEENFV
Sequence of Neurogenic locus notch homolog protein 3 (Homo sapiens) (Q9UM47 whole entry, looked up): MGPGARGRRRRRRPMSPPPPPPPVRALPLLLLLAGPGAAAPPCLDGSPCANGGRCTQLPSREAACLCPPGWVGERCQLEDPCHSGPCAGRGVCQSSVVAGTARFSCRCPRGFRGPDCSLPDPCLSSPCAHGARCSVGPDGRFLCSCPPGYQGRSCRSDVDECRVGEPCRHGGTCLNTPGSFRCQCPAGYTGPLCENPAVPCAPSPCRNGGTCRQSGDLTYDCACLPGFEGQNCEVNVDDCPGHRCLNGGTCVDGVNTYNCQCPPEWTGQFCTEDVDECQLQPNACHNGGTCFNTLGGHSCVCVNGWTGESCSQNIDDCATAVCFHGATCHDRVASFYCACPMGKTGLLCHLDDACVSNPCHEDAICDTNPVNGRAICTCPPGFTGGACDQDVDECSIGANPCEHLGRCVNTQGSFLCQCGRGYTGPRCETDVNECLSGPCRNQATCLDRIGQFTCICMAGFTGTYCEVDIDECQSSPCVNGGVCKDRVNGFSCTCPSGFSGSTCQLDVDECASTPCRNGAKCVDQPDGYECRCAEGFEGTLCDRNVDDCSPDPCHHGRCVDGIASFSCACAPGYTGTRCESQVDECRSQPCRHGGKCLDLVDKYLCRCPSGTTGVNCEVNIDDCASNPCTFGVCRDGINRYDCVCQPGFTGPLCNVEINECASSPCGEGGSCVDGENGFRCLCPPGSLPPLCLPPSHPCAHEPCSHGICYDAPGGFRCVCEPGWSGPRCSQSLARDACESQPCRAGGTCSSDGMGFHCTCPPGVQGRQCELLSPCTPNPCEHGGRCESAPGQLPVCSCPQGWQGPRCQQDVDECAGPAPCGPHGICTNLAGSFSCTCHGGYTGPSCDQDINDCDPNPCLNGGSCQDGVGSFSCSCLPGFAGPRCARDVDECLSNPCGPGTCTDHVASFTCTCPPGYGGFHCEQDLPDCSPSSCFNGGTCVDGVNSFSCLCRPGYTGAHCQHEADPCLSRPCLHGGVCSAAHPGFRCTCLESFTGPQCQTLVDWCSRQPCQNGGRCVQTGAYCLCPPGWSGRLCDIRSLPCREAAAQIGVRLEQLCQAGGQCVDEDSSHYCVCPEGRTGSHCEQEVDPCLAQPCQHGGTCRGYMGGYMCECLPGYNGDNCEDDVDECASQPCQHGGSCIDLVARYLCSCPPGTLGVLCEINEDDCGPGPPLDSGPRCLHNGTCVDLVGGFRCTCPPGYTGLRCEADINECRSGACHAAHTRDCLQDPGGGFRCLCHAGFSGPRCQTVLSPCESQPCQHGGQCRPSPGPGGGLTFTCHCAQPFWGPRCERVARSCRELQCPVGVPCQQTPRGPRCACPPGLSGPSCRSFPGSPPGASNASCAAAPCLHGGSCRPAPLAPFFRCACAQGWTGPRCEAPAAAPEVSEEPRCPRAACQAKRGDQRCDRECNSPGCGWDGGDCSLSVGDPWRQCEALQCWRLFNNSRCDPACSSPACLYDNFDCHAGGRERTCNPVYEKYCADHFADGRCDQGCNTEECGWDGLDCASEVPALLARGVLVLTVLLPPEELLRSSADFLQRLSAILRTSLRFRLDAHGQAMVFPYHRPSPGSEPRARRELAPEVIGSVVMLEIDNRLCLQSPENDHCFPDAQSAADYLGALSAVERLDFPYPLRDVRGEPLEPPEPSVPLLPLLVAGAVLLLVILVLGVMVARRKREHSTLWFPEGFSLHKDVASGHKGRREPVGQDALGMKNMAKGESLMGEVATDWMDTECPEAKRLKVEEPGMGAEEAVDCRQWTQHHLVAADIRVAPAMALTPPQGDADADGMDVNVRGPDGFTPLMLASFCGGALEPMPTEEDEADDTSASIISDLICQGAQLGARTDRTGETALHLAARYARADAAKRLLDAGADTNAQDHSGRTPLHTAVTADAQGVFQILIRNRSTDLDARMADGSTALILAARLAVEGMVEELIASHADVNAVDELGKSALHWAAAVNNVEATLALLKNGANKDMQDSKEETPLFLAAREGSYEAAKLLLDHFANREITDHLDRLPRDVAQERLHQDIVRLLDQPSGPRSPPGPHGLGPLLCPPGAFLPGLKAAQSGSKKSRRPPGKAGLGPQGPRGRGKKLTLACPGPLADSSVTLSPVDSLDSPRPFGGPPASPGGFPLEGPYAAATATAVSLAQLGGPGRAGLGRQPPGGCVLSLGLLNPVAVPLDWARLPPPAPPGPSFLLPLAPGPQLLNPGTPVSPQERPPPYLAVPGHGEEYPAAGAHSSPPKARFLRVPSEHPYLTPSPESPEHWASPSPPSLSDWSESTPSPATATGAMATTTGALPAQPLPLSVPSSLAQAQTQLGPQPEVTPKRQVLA
Sequence of Torsin-1A-interacting protein 2 (Homo sapiens) (Q8NFQ8 whole entry, looked up): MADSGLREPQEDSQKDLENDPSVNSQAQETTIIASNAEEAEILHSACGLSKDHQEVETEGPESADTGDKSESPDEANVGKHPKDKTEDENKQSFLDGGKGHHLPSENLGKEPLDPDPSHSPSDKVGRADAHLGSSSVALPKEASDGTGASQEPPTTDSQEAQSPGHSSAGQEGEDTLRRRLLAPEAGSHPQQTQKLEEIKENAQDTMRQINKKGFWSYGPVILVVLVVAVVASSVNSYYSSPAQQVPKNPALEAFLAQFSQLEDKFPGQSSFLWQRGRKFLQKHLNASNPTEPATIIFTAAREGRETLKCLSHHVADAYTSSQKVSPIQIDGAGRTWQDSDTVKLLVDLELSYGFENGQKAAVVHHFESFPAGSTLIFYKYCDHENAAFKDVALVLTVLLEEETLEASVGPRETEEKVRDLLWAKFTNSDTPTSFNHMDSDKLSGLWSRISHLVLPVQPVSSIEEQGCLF
Sequence of Dickkopf-related protein 1 (Homo sapiens) (O94907 whole entry, looked up): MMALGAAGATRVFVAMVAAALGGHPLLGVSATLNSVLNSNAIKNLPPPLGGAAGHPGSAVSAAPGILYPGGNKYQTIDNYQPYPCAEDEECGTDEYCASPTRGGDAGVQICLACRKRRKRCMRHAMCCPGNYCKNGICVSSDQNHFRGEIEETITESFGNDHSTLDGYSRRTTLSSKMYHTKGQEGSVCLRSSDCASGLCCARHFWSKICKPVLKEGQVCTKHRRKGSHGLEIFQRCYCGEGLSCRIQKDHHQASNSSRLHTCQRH
Sequence of Epidermal growth factor receptor (Homo sapiens) (P00533 whole entry, looked up): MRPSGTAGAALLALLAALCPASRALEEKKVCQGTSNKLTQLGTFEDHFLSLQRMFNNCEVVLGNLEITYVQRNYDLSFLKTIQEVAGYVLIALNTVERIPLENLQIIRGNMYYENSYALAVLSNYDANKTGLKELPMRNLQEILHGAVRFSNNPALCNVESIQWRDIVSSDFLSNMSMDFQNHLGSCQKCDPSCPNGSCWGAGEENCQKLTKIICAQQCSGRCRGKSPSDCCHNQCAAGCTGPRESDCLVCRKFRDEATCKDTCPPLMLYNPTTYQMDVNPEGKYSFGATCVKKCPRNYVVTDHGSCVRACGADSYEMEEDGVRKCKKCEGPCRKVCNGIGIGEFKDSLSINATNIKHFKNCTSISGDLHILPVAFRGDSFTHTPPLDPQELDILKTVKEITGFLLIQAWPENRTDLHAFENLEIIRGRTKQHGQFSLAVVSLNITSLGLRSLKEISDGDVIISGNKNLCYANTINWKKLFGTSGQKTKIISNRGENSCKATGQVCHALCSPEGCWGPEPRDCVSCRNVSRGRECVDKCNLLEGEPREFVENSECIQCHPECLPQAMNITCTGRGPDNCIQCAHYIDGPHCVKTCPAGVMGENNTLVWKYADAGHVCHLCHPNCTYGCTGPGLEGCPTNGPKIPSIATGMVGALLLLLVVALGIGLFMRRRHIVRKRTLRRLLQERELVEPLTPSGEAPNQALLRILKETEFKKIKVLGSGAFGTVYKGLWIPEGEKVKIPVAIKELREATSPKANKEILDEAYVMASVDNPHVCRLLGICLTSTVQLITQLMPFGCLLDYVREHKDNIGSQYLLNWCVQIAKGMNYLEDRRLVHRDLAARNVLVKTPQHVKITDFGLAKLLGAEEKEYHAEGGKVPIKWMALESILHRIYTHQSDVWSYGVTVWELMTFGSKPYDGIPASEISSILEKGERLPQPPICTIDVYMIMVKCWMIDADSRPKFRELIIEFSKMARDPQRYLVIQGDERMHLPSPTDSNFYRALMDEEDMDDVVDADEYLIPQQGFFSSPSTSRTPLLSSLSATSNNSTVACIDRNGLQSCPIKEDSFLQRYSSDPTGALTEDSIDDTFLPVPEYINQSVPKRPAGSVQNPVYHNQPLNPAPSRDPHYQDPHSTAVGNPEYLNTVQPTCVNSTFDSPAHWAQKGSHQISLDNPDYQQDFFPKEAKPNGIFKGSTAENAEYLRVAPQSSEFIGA
Sequence of Fibroblast growth factor 10 (Homo sapiens) (O15520 whole entry, looked up): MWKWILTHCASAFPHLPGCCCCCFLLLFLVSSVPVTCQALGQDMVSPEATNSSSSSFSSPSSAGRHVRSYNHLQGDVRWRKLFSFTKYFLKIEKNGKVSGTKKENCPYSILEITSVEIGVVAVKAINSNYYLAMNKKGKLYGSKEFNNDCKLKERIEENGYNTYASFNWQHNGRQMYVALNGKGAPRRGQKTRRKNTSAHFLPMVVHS

As for `COCC(=C=CC[C@@H](O)c1ccc(OCCO)cc1)C[C@@H](O)COCc1ccccc1`, the composite z-score in assay [1] turned out to be 1.55; in assay [5], 3.16; in [7] it was 0.0282; in assay [8], 1.43; in assay [9], 0.964; in [10], 0.049. Besides, the composite z-score was 0.804 in assay [11]; -0.0148 in [12]; 0.548 in assay [13]; 1.52 in [15]; 0.611 in assay [16]; 0.158 in assay [17]. Further, the composite z-score is 0.939 in [18], -0.0983 in assay [19] and 1.42 in assay [20]. The z-score in assay [2] was -1.31 (inactive); in [3] it was -0.979 (inactive); in assay [4], -0.474 (inactive); in assay [6], 1.55 (inactive); in assay [14] it was -1.83 (inactive).
Turning to `CCCCC(O)C1C=CC2C(=O)NC(=O)C2N1Nc1ccccn1` (stereo not given), the composite z-score in assay [1] was -0.357; in [5], 0.0273; in [7], -0.0825; in [8] it was -0.0426; in assay [9], -0.421; in assay [10] it was -0.067. Also, the composite z-score in assay [11] was 1.1; in [12] it was 0.0006; in assay [13], -0.0537; in assay [15] it was -0.0249; in assay [16], 0.0652; in assay [17], 0.207. In addition, the composite z-score was -0.404 in assay [18], 0.0816 in [19] and 0.555 in [20]. Also, the z-score in assay [2] was 0.374 (inactive); in assay [3], 0.667 (inactive); in assay [4], 0.0569 (inactive); in [6] it was -1.73 (inactive); in assay [14], 2.17 (inactive).
As to `COCCOC(=O)N1C(=O)[C@@]2(c3cc(C#Cc4ccc(OC)cc4)ccc31)[C@H](C(=O)Nc1nc3ccccc3s1)[C@H]1C(=O)O[C@H](c3ccccc3)[C@H](c3ccccc3)N1[C@@H]2c1ccccc1OCCO`, the composite z-score was 1.58 in assay [1]; 1.55 in [5]; -0.179 in [7]; 1.06 in assay [8]; 1.13 in assay [9]; -0.0531 in [10]. The composite z-score in [11] was 0.655; in [12], -0.0582; in assay [13] it was -0.149; in [15], 0.517; in assay [16], 0.731; in [17], 0.29. Also, the composite z-score in [18] is 0.909; in [19], 0.534; in [20], 0.629. The z-score in [2] is 0.455 (inactive); in [3], 0.318 (inactive); in assay [4] it was 1.62 (inactive); in assay [6], 1.86 (inactive); in assay [14], -2.03 (inactive).
For `C=CCC(OC(C)=O)[C@@H]1[C@@H](N(Cc2cccc3ccccc23)C(=O)c2ccc(-c3ccccc3)cc2)c2cc(OCCCO)ccc2N1C(=O)c1ccc2ccccc2n1` (stereo not given in full), the composite z-score was 0.929 in [1]; 1.01 in assay [5]; 0.157 in assay [7]; 0.37 in assay [8]; 0.296 in assay [9]; -0.0271 in assay [10]. The composite z-score in assay [11] was 0.0273; in assay [12], 0.052; in assay [13] it was 0.265; in [15] it was 0.186; in assay [16] it was 0.159; in assay [17] it was -0.0618. Also, the composite z-score in assay [18] was 0.389; in assay [19], 0.19; in assay [20], 1.31. Besides, the z-score in assay [2] is -0.637 (inactive); in assay [3], 0.651 (inactive); in assay [4] it was -0.0728 (inactive); in assay [6], -0.747 (inactive); in assay [14], -0.395 (inactive).
As for `COC(=O)[C@@]1(Cc2ccccc2)[C@@H]2[C@@H](CC(=O)[C@H]2CC(=O)C(=O)N(C)C)CN1C(=O)c1ccccc1`, the composite z-score in assay [1] was -0.476; in assay [5], 3.34; in [7], -0.0221; in assay [8] it was -0.505; in [9], -0.18; in assay [10], 0.142. In addition, the composite z-score is 1.05 in assay [11]; 0.0889 in assay [12]; 0.929 in assay [13]; 0.225 in assay [15]; -0.901 in [16]; -0.185 in assay [17]. Moreover, the composite z-score in assay [18] is -0.0272; in assay [19] it was -0.782; in assay [20], 0.988. Moreover, the z-score was 1.02 (inactive) in assay [2]; 1.29 (inactive) in [3]; 0.633 (inactive) in assay [4]; -0.2 (inactive) in [6]; -0.155 (inactive) in [14].
